# HP1b binding inh: HP1-beta chromodomain-methylated histone interaction inhibition. Potency, µM (highest dose often 114 µM), hits mostly inhibitors. 390,000 tested, 0.56% active. AID 540317. P83916. AlphaScreen HP1-beta / biotin-H3K9me3 peptide binding; also: nearly all actives have a fitted effect of over 70% in size
# Target sequence (P83916 whole entry, looked up): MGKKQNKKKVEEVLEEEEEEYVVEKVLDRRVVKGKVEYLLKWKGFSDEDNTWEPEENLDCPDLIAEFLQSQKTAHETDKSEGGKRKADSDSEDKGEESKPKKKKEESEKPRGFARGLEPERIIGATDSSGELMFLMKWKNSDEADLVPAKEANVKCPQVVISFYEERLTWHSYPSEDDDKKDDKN
#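 HP1-beta protein (50 nM final) preincubated 30 min at room temperature with biotinylated H3(1-18)K9me3 peptide (50 nM) in PBS pH 7.4, 0.01% Tween-20, then compound added for 30 min. AlphaScreen streptavidin donor/nickel chelate acceptor beads (10 ug/mL final), 30 min dark, luminescence read.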
# Sfp inh: blocks B. subtilis Sfp PPTase activity | Biochemical Sfp PPTase activity, qHTS | Potency, µM, hits mostly inhibitors | 310,000 tested, 3.5% active;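 also: the enzyme is Sfp with the accession as filed and its product quenches rhodamine fluorescence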
#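 Sfp 15 nM + cpd, 15 min RT; start w/ rhodamine-CoA 5 uM, BHQ-2-YbbR 12.5 uM (final); 50 mM Hepes pH 7.6, 10 mM MgCl2, 0.01% NP-40, 0.01% BSA; read 525/598 nm at 0 and 30 min.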
# PLK1 PBD inh: PLK1 (human) polo-box domain binding inhibition; P53350; Plk1 PBD binding of FITC phosphopeptide, fluorescence polarization; Potency, µM, actives largely listed as inhibitors; 360,000 tested, 2.8% active; also: series mostly up to about 57 µM; nearly all actives have a fitted effect of over 65% in size
# BAZ2B inh: blocks human BAZ2B | AlphaScreen BAZ2B-H3K14Ac peptide displacement | AID 504333 | Potency, µM (top dose mostly 114 µM), usual class: inhibitors | 360,000 tested, 4.4% active; also: nearly all actives have a fitted effect of over 60% in size
#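 Multi-concentration screen (max 110 uM) measuring displacement of acetylated histone H3 peptide from BAZ2B by AlphaScreen, using 50 nM protein, 50 nM peptide and 10 ug/mL streptavidin donor plus Ni-chelate acceptor beads.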
# G9a inh: blocks human histone lysine methyltransferase G9a. Q96KQ7. G9a H3K9 monomethylation, AlphaScreen, 2 h. Potency, µM (series often up to 102 µM), most hits filed as inhibitors. 350,000 tested, 8.8% active. AID 504332; also: nearly all actives have a fitted effect of over 75% in size
# Target sequence (Q96KQ7 913-1193 limits assumed): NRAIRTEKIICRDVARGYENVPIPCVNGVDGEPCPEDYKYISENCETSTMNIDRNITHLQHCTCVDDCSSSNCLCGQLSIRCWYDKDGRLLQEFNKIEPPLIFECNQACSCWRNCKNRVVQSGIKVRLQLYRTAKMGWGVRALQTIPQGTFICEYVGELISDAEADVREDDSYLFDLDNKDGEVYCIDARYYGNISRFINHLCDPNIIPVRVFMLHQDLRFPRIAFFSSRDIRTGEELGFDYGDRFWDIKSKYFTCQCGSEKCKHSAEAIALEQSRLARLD
#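 Step 1: enzyme (final 20 nM) with compound, 15 min RT. Step 2: substrate peptide 500 nM and SAM 20 uM, 2 h RT. Step 3: anti-H3K9me1 antibody and AlphaScreen beads, 10 min, then plate read.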
# JMJD2A Tudor inh: JMJD2A Tudor domain (human) inhibition; O75164; AlphaScreen JMJD2A-Tudor / H3K4me3 peptide binding; Potency, µM (top dose mostly 114 µM), most hits filed as inhibitors; 390,000 tested, 4.4% active; AID 504339; also: nearly all actives have a fitted effect of over 50% in size
# Hits are given with their value; 0 = inactive; ? = inconclusive; - = no result shown; [ ] = remark or other dose. This is a sample that favours compounds with a hit; in the whole collection about 12% have one here. Calls follow the shape of the dose curve; as a rule, active = well fitted curve in the direction sought with a large enough effect; inconclusive = small, poorly fitted or top-dose-only effect, or another doubt; inactive = no such curve, though single readings can be large; an effect the other way counts as inactive or inconclusive.
SMILES,HP1b binding inh,Sfp inh,PLK1 PBD inh,BAZ2B inh,G9a inh,JMJD2A Tudor inh
Cc1ccc(N2C(=O)C(Cc3ccc(O)cc3)NC2=S)cc1C (stereo not given),0,0,0,0,0,0
COCC(C)n1c(C)cc(C(=O)Cn2nc(C(=O)O)c3ccccc3c2=O)c1C (stereo not given),0,0,0,0,45µM,0
O=C(NCCCn1cccn1)c1cc(COc2ccccc2)on1,-,-,0,-,-,-
O=S(=O)(NCCc1nnc2ccc(SCc3ccccc3Cl)nn12)c1ccccc1,0,-,-,?,0,0
CCCNS(=O)(=O)c1ccc(OCC(=O)Nc2ccc3c(c2)OCCO3)c(C)c1,0,-,0,0,0[0.501 µM],0
O=C(CSc1nnc([C@@H]2CCCN2)o1)c1ccc(Cl)cc1,0,0,0,0,39.8µM,?
CC(C)(C)NC(=O)NC(=O)COC(=O)C1CCN(S(=O)(=O)c2cccs2)CC1,0,-,0,0,0,0
COc1ccc(N2CSC3=C(C#N)C(c4cccs4)CC(=O)N3C2)cc1 (stereo not given),0,2.2µM,0,50µM,2.8µM,0
Oc1cccc(Nc2cc(-c3ccccc3)ncn2)c1,0,-,-,50.1µM,?,0
Cn1c(SCC(=O)NC2CC2)nnc1-c1ccccc1Cl,0,0,26.7µM,0,-,0
O=C(/C=C/c1ccc(-c2ccccc2[N+](=O)[O-])o1)c1ccccc1,?,?,0,11µM,32µM,?
Cc1ccc(Nc2nc(CSc3nnc(-c4ccccc4)n3C)cs2)cc1,?,0,0,?,?,?
COC(=O)/C=C1\OC(c2ccccc2)=CC1=O,-,20µM,-,?,4µM,-
O=C(CCN1CCC2CCC(C2)C1)c1ccc(F)cc1 (stereo not given),0,-,8.4µM,-,-,0
COc1ccccc1N1CCN(C(=O)c2c3c(nc4ccccc24)C(=O)N(C2CCCCC2)C3)CC1,0,-,-,0,0,0
O=C(Nc1cc([N+](=O)[O-])ccc1Cl)C(Sc1ccccc1)c1ccccc1 (stereo not given),?,0,0,0,0,79µM
CCN1CCN(C(c2cccc(OC)c2)c2sc3nc(C)nn3c2O)CC1 (stereo not given),0,0,0,0,0,0
CC(C)Cn1c(N)c(C(=O)CSc2nc3ncc(Cl)cc3[nH]2)c(=O)n(C)c1=O,0,-,0,0,28µM,?
COc1ccccc1-c1nc(C#N)c(N2CCN(C(=O)c3ccco3)CC2)o1,0,0,0,0,0,0
COc1ccc(-n2c(CCC(=O)O)ccc2-c2ccccc2)c(OC)c1,0,-,-,?,8.9µM,?
CCCCN(C)S(=O)(=O)c1ccc(C(=O)Nc2ccc(-c3nc4ccc(C)cc4s3)cc2)cc1,0,-,-,0,0,0
Cc1ccc(-c2csc(=Nc3ccc(F)cc3)n2Cc2ccc3c(c2)OCO3)cc1C,?,-,-,4.47µM,14.1µM,50.1µM
CC(C)CNC(=O)CSc1nnc(CN2CCCCCC2=O)n1-c1ccccn1,0,0,0,-,0,0
COc1ccc(NC(=O)c2ccco2)cc1NC(=O)COc1ccccc1[N+](=O)[O-],0,0,0,0,0,0
CCn1cc(C(=O)NCCN(C)C)c(=O)c2cc(F)c(N3CCN(C)CC3)cc21,0,0,0,0,50µM,0
SMILES,HP1b binding inh,Sfp inh,PLK1 PBD inh,BAZ2B inh,G9a inh,JMJD2A Tudor inh
O=C(Nc1sc2c(c1C(=O)O)CCCC2)c1ccc(Cl)cc1,0,0,0,0,0,0
CN(C)C(=O)[C@]1(C)C[C@H]1[C@H](NC(=O)CNC(=O)[C@@H]1CCCN1C(=O)[C@]1(C)C[C@H]1[C@H](NC(=O)OCc1ccccc1)c1ccccc1)c1ccccc1,-,0,-,-,-,-
CNC(=O)CCCCCNS(=O)(=O)c1ccc(C)cc1,?,0,19µM,0,0,0[11.4 µM]
CC(C)C(NC(=O)c1cccs1)C(=O)NC1CCCCC1 (stereo not given),0,0,0,0,-,0
CC1CCCCC1NC(=O)COC(=O)c1c2c(nc3ccccc13)/C(=C\c1ccco1)CC2 (stereo not given),?,-,?,-,-,45µM
C[C@@H]1C[C@H]2[C@H]3C[C@@H](F)C4=CC(=O)C=C[C@]4(C)[C@@]3(Cl)[C@@H](O)C[C@@]2(C)[C@@H]1C(=O)COC(=O)C(C)(C)C,-,0,-,-,0[12.7 µM],-
CCOC(=O)C1(C)/C(=N/Nc2ccccc2)C(=O)C(=O)N1c1ccccc1 (stereo not given),40µM,0,24µM,?,8.9µM,32µM
CC(C)NC(=O)CCn1c(SCc2c(F)cccc2Cl)nc2c(sc3ccccc32)c1=O,0,-,-,0,0,0
Cn1cnc([N+](=O)[O-])c1S(=O)(=O)Oc1ccc(Cl)cc1,0,-,?,-,-,0
CCSc1nc(-c2ccccc2)c(C#N)c(=O)[nH]1,0,0,0,0,0,0
Nn1c(Cc2ccccc2F)nnc1SCn1nnc2ccccc2c1=O,0,0,?,0,25µM,0
NC(=S)NNc1c(F)c(F)c(F)c(F)c1F,?,40µM,27µM,0,35µM,?
O=C(/C=C/c1ccco1)NC(=S)Nc1ccccc1N1CCOCC1,0,0,0,?,?,?
Cc1ccc(N=Nc2ccc(O)c(P(=O)(c3ccccc3)c3ccccc3)c2)cc1,0,0,?,?,?,11µM
CCOC(=O)c1c(NC(=O)c2cc(-c3ccc(Br)cc3)on2)sc(C(C)=O)c1C,0,-,-,0,0,0
Cc1ccc(CN2C(=O)c3ccccc3NC2c2cc(Br)ccc2O)cc1 (stereo not given),0,0,0,0,?,0
O=C(Cc1cccc2ccccc12)NCC(=O)Nc1ccccc1F,0,0,0,0,-,0
COc1ccccc1N1CCN(C(=O)c2ccc3c(c2)CCN3S(C)(=O)=O)CC1,0,0,21µM,0,0,?
Cc1cc([N+](=O)[O-])ccc1-c1ccc(/C=N/NC(=O)c2ccc(Br)o2)o1,0,0,0,0,0,0
CC1(C)S[C@@H]2[C@H](NC(=O)[C@@H](N)c3ccc(O)cc3)C(=O)N2[C@H]1C(=O)O,-,0,-,-,0[21.5 µM],-
CCCc1cc(=O)[nH]c(SCC(=O)N(CCOC)c2c(N)n(Cc3ccccc3)c(=O)[nH]c2=O)n1,0,-,0,0,50.1µM,0
CC1CCCN(c2nc(N(C)c3ccccc3)nc(N)c2[N+](=O)[O-])C1 (stereo not given),?,0,0,?,32µM,?
CCCN1CCOC(CC(=O)Nc2ccc([N+](=O)[O-])cc2)C1=O (stereo not given),0,0,0,0,20µM,0[11.4 µM]
CCCCn1c(N)c(N(CCOC)C(=O)CN2C(=O)c3ccccc3C2=O)c(=O)[nH]c1=O,0,0,0,0,0,0
Cc1nc(C)c(C(=O)N(c2ccccc2F)C(C(=O)NCC2CCCO2)c2ccccc2)s1 (stereo not given),0,0,27µM,0,0[12.7 µM],?
O=[N+]([O-])c1cccnc1N1CCN(c2ccc(F)cc2)CC1,45µM,0,?,40µM,45µM,25µM
Cc1cccc(Nc2c([N+](=O)[O-])c(=O)n(C)c3ccccc23)c1,0,0,27µM,?,0,50µM
CCCn1cc(S(=O)(=O)c2ccc(OC)cc2)c(=O)c2cc(F)c(N3CCCCCC3)cc21,0,-,-,0,0,0

# From PubChem
